Hit rate of the full screen: of about 420,000 compounds, about 50,000 (12%) were called active. Entries that show only a call come without a potency. Inconclusive results (about 26%) are left out. The call rests on the fitted dose curve; in most records, active means well fitted inhibition curve with a large enough effect; inconclusive means small, poorly fitted or top-dose-only effect; inactive means flat fitted curve, though single readings scatter. For the sample, actives were picked, then their nearest neighbours and some compounds at random.
Test: qHTS for Inhibitors of human tyrosyl-DNA phosphodiesterase 1 (TDP1): qHTS in cells in presence of CPT; further: nearly all actives have a fitted effect of over 55% in size
Conditions: chicken DT40 Tdp1-/-;hTDP1 cells + 20 nM CPT, ATP luminescence, 48 h; series mostly up to 46.2 µM
Method in brief: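 Chicken DT40 Tdp1-/- cells stably complemented with human TDP1 were seeded at 400 cells/well in medium containing 20 nM camptothecin, exposed to pin-transferred compounds, and grown at 37 °C for at least 48 hr. Viability was read as ATP luminescence.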
Potency means the concentration at half of the fitted maximal effect.

Structure (SMILES)	Potency
Cc1ccc2nsnc2c1NC(=O)c1ccccc1[N+](=O)[O-]	inactive
COc1cc(/C=C/CNC[C@H]2O[C@@H](n3cnc(C(N)=O)n3)[C@H](O)[C@@H]2O)ccc1O	inactive
COCCSc1nnc(NC(=O)c2cc(OC)c(OC)cc2[N+](=O)[O-])s1	inactive
CC(=O)c1cc2c(cc1NC(=O)Cn1nc(-c3ccc(F)cc3)ccc1=O)OCO2	inactive
Cc1ccc(Cn2c(=O)n(-c3ccc(C)cc3)c(=O)c3c2c2cc(C)ccc2n3C)cc1	inactive
Cc1ccc(S(=O)(=O)NCC(=O)N(CC(=O)NCC2CCCO2)c2cccc(F)c2)cc1 (centres undefined)	inactive
O=[N+]([O-])c1ccc(O)c(/C=N/Nc2ccccc2[N+](=O)[O-])c1	3.26 µM (active)
CC(=O)N1CCN(C(=O)C2(NC(=O)Nc3ccc(C)cc3)CCCCC2)CC1	inactive
CC(Nc1nc(C(F)(F)F)nc2ccccc12)c1cccs1 (centres undefined)	16.4 µM (active)
C=CCn1c(CCNC(=O)c2ccccc2F)nnc1SCC(=O)Nc1ccc(OC)cc1	inactive
CCOc1cc(/C=N/O)ccc1OCc1ccccc1F	inactive
CCCOCC(O)CC(CC)C(=O)NNC(=S)Nc1ccccc1 (centres undefined)	inactive
COc1cccc(OCC(=O)NNC(=O)c2cnccn2)c1	inactive
Cn1sc(=O)c2cc(S(=O)(=O)NC3CC3)ccc21	2.91 µM (active)
COc1ccc(C(=O)N[C@H](C(=O)NCc2ccccc2)C(C)C)cc1	inactive
S=c1ccc2ccccc2[nH]1	13 µM (active)
O=c1cc(COc2cccc(C(F)(F)F)c2)nc2sc3c(n12)CCCC3	inactive
COc1cccc(CNc2nccn(-c3ccc(OC)c(OC)c3)c2=O)c1	inactive
Cc1cc([N+](=O)[O-])c(=O)[nH]c1C	inactive
CCc1ccc(-n2nnc(-c3nc(-c4ccccc4)no3)c2C)cc1	inactive
COc1ccc(NC(=S)N2CCC(NC(=O)c3cccc(F)c3)CC2)cc1	inactive
Cn1c(SCC(=O)N2CCCCC2)nc2c(c1=O)SCC2	inactive

Structure (SMILES)	Potency
COC(=O)c1cccc(NC(=O)CSc2nc(C)cc(=O)[nH]2)c1	inactive
Cc1cccc(C(=O)Nc2nnc(S(=O)(=O)N3CCCCCC3)s2)c1	inactive
COc1ccc(CCNC(=O)CN2C(=O)COc3ccc(S(=O)(=O)N4CCCC4)cc32)cc1OC	inactive
N#CCc1ccc(NC(=O)c2ccccc2C(=O)Nc2ccc(CC#N)cc2)cc1	inactive
COc1ccc(N2CCN(S(=O)(=O)c3cc(Br)cnc3N)CC2)cc1	inactive
O=C(O)C1CCCCC1C(=O)N1CCN(S(=O)(=O)c2ccc(F)cc2)CC1 (centres undefined)	inactive
Cc1cc(C)c2c(c1)cc(C)c1nnc(SCC(=O)Nc3cc(C)on3)n12	8.2 µM (active)
O=C(NNC(=O)c1ccc(-c2ccccc2)cc1)Nc1ccccc1	inactive
CC1Cc2ccccc2N1CC(=O)Nc1ccc2c(c1)OC(F)(F)O2 (centres undefined)	inactive
COc1cc(-c2nnc(NC(=O)CS(=O)(=O)c3ccc(Cl)cc3)o2)cc(OC)c1OC	inactive
O=C(CCl)N(Cc1cccc([N+](=O)[O-])c1)c1cccc(Cl)c1	2.31 µM (active)
COc1ccccc1N(CC(=O)Nc1c(C)n(C)n(-c2ccccc2)c1=O)S(=O)(=O)c1ccccc1	inactive
COc1ccc(-c2nnc(SC(C)C(=O)NC3CC3)o2)cc1 (centres undefined)	inactive
CN(Cc1ccccc1)C(=O)[C@@H]1CCCN1C(=O)[C@@H]1CCCN1C(=O)c1c(F)cccc1F	inactive
Cc1nnc2n1N=C(c1ccccc1)CS2	inactive
COC(=O)CC(CC(=O)OC)n1cccc1	inactive
CCOc1ccc(CN2CCN(Cc3ccc(C)o3)CC2CCO)cc1 (centres undefined)	inactive
O=C(COc1cccc2c1CCNC2=O)NC1CCCCC1	inactive
CC(C)n1c(-c2ccncc2)n[nH]c1=S	inactive
Cc1ccc2nc(-c3ccncc3)cc(C(=O)Nc3ccc4c(c3)OCCO4)c2c1	18.4 µM (active)
COc1cccc(NC(=O)CN(C)C(=O)CSCc2nc3scc(-c4cccs4)c3c(=O)[nH]2)c1	inactive
CCOc1ccc(NC(=O)CN(C)C(=O)COc2cccc(CC)c2)cc1OCC	inactive

Structure (SMILES)	Potency
O=C1C(=O)N(CCCN2CCOCC2)C(c2ccc([N+](=O)[O-])cc2)/C1=C(\O)c1ccc2c(c1)OCCO2 (centres undefined)	inactive
Cc1cc(C(F)F)nn1CC(=O)NC1CCCCCC1	inactive
CC(=O)c1ccc(N2CCN(c3nc4c(S(=O)(=O)c5ccccc5)nnn4c4ccc(Cl)cc34)CC2)cc1	inactive
CC(C)c1cc(Cn2c3ccccc3c(=O)n2C(C)Cn2cc(C3CC3)nn2)on1 (centres undefined)	inactive
CC(C)NC(=O)NNc1c(Cl)cncc1Cl	inactive
Cc1c(NC(=O)C(C)(C)C)cccc1-c1nc2ccccc2s1	13 µM (active)
Cc1ccc(OCCC(=O)OCC(=O)N2c3ccccc3NC(=O)C2(C)C)cc1	inactive
CC(OC(=O)CN1C(=O)c2ccccc2C1=O)C(=O)c1ccccc1 (centres undefined)	inactive
c1ccc(-c2ccc(OCCN3CCOCC3)cc2)cc1	inactive
CCC1(C)COC(c2ccc(OC)c(OC)c2)OC1 (centres undefined)	inactive
CCN1CCN(C(=O)N(Cc2ccc(Cl)cc2)S(=O)(=O)c2ccc(C)cc2)CC1	inactive
CC(=O)NC(CC(=O)Nc1ccc(S(=O)(=O)N2CCOCC2)cc1)c1ccccc1 (centres undefined)	inactive
CCC(=O)c1ccc(OCC(=O)OCC(=O)NC2CCCCCC2)cc1	inactive
COc1ccccc1N1CCN(c2ncnc3sc(C)c(-c4ccccc4)c23)CC1	23.1 µM (active)
COc1cccc(/C=N/Nc2cc(C)nc(-c3ccccc3O)n2)c1O	18.4 µM (active)
CN1CCC[C@@H]1CCO[C@](C)(c1ccccc1)c1ccc(Cl)cc1	21.1 µM (active)
Cc1ccc2nc(N3CCN(C(=O)c4ccco4)CC3)sc2c1	inactive
O=C(c1ccc(F)cc1)C1CCN(Cc2cn[nH]c2-c2ccccc2)CC1	inactive
COc1ccc(C)cc1N(CC(=O)NC(C)c1ccccc1)S(C)(=O)=O (centres undefined)	inactive
O=C(Nc1ccc(NC(=O)c2ccco2)c(Cl)c1)c1cccc([N+](=O)[O-])c1	inactive

Reference: PubChem BioAssay AID686979 (National Center for Advancing Translational Sciences (NCATS), 2013)
